Experiment [1] in a line: antimalarial activity against Dd2 strain (AID 2302;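 active = growth inhibition above 50% at the single 2 µM test dose, taken to imply half-maximal potency below 2 µM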;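 note: 0% = DMSO untreated growth and 100% = chloroquine plus artemisinin killed control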). The conditions noted are these: P. falciparum Dd2 in RBCs, LDH growth readout, 72 h; at 2 µM; stronger effect = higher value.
The nature of experiment [2]: human hepatoma cell viability loss – ATP luminescence, cytotoxicity control for P. falciparum antimalarial project, primary screen (AID 2303;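 active = inhibition above 50%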;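 note: 0% = DMSO wells and 100% = digitonin-killed cells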). The conditions noted are these: HepG2 viability, 24-48 h, at 10 µM, stronger effect = higher value.
In experiment [3] the target is L-lactate dehydrogenase (Plasmodium falciparum (isolate CDC / Honduras)) (UniProt Q27743). The experiment is described as follows: PfLDH activity inhibition – cell lysate, 3D7 strain, counter-screen for P. falciparum growth inhibition project (AID 2304).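 Note: 0% = vehicle and 100% = reference inhibitor.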 The conditions noted are these: P. falciparum 3D7 crude extract, LDH APAD/NBT absorbance; at 2 µM; stronger effect = higher value. In general terms: The purpose of a counterscreen is to sort out artefacts and off-target activity.

A short description of experiment [4]: inhibition of 3D7 malaria parasite growth – strain 3D7 (AID 2306).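 Note: 0% = DMSO wells and 100% = chloroquine plus artemisinin control wells.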 The conditions noted are these: P. falciparum 3D7 erythrocytic growth, LDH absorbance, 72 h; at 2 µM; stronger effect = higher value.
The target in experiment [5] is Calcium-dependent protein kinase 1 (Plasmodium falciparum (isolate 3D7)) (UniProt P62344). The experiment in a line: PfCDPK1 kinase inhibitors, biochemical, TCAMS library (AID 1159585; cut-off not given, nearly all actives have IC50 up to about 0.98 µM;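 note: inhibitors leave more ATP so luminescence rises with inhibition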). The conditions noted are these: recombinant PfCDPK1, Kinase-Glo ATP depletion luminescence.
Experiment [6] deals with Plasmodium falciparum protein kinase 6 (PK6, PF3D7_1337100) (UniProt Q8IDW1). The experiment is described as follows: PfPK6 kinase inhibitors, biochemical, TCAMS library (AID 1159586). The conditions noted are these: recombinant PfPK6, Kinase-Glo ATP depletion luminescence. In general terms: In Kinase-Glo more light means more ATP remaining.
Experiment [7] addresses Protein kinase 7 (PK7), Plasmodium falciparum 3D7 (PF3D7_0213400) (UniProt Q7YTF7). The experiment is described as follows: inhibition of Plasmodium PK7 catalytic activity – biochemical, TCAMS antimalarial set, Kinase-Glo luminescence (AID 1159587). The conditions noted are these: recombinant PfPK7, Kinase-Glo ATP depletion luminescence.
Experiment [8] addresses Calcium-dependent protein kinase 4 (Plasmodium falciparum (isolate 3D7)) (UniProt Q8IBS5). The experiment in a line: PfCDPK4 kinase inhibitors, biochemical, TCAMS library (AID 1159588; cut-off not given, nearly all actives have IC50 up to about 0.91 µM). The conditions noted are these: recombinant PfCDPK4, Kinase-Glo ATP depletion luminescence.

Unmarked numbers belong to inactive results. For part of these data: Measured potencies and affinities stand elsewhere. Calls of active or inactive are those of the source. Unless noted, the rule behind the calls is not given here.

Sequence of Calcium-dependent protein kinase 4 (Plasmodium falciparum (isolate 3D7)) (Q8IBS5 whole entry, looked up): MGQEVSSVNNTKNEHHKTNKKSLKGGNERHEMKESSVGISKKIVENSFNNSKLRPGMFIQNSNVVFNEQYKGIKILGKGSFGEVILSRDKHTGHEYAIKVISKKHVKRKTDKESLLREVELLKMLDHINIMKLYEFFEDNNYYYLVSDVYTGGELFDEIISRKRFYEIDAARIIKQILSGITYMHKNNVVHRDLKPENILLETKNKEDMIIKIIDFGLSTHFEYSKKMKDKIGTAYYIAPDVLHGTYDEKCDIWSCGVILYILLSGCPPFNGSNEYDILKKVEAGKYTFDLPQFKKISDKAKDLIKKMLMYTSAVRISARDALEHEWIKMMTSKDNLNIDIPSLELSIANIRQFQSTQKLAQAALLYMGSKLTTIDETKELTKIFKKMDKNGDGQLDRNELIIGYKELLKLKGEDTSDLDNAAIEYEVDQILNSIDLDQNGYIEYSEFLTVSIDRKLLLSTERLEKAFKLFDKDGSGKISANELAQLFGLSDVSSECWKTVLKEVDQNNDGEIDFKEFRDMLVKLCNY
Sequence of Plasmodium falciparum protein kinase 6 (PK6, PF3D7_1337100) (Q8IDW1 1-305): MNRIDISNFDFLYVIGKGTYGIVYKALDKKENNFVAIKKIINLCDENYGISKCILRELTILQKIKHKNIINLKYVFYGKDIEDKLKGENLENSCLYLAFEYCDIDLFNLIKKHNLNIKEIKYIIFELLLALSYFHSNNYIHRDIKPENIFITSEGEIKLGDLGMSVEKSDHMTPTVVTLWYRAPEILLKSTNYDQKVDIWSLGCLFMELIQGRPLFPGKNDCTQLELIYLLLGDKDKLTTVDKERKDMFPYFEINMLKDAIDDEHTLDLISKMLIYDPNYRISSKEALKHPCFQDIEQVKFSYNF
Sequence of Calcium-dependent protein kinase 1 (Plasmodium falciparum (isolate 3D7)) (P62344 whole entry, looked up): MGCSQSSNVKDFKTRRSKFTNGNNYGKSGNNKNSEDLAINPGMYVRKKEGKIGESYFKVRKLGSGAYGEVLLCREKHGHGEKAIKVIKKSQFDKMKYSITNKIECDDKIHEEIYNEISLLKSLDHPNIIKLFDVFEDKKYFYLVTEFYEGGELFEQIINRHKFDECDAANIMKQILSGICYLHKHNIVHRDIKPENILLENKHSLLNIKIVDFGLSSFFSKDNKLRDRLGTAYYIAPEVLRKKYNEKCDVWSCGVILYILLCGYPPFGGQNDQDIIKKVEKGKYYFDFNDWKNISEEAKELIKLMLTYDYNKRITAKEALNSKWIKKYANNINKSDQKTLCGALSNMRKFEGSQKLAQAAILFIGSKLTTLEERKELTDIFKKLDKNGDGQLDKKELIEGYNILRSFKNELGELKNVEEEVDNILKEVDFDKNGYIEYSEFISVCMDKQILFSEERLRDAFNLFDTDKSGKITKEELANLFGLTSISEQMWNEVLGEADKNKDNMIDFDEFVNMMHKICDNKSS
Sequence of Protein kinase 7 (PK7), Plasmodium falciparum 3D7 (PF3D7_0213400) (Q7YTF7 1-343): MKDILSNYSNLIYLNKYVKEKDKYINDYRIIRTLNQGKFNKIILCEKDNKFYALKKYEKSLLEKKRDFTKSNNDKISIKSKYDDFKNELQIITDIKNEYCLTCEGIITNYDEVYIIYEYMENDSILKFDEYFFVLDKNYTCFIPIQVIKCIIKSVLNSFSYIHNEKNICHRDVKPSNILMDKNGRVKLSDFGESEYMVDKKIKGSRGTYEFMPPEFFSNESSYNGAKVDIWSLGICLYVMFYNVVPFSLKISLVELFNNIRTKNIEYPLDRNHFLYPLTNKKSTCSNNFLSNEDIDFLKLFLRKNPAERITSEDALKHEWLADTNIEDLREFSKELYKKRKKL
Sequence of L-lactate dehydrogenase (Plasmodium falciparum (isolate CDC / Honduras)) (Q27743 whole entry, looked up): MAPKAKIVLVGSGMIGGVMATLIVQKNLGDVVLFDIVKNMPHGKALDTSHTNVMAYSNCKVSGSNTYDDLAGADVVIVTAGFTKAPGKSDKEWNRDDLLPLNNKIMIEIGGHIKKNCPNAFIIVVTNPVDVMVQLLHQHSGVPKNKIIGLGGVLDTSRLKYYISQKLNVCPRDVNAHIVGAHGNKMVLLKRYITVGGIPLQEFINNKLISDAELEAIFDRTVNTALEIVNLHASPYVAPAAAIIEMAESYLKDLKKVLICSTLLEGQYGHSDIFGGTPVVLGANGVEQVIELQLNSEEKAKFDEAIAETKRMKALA

For `Oc1ccc(CCCc2cc(Oc3c(I)cc(CCc4ncc[nH]4)cc3I)ccc2O)cc1`, the growth inhibition in experiment [1] is 7%; in experiment [4] it was 95% (active). The inhibition (commonly the relative decrease from the control value, in per cent) in experiment [2] is 26%; in experiment [3] it was -9%. Further, the outcome in experiment [5], in experiment [6], in experiment [7] and in experiment [8] was inactive.
Regarding `O=C(Nc1cccc(F)c1)c1ccc(C(=O)NC2CCN(CC3CCCCC3)CC2)cc1`, the growth inhibition in experiment [1] was 16%; in experiment [4], 96% (active). The inhibition in experiment [2] is 22%; in experiment [3] it was -7%. The result in experiment [5], in experiment [6], in experiment [7] and in experiment [8] was inactive.
Regarding `Nc1nc(N)c2c(ccc3c2ccn3CCCCO)n1`, the growth inhibition in experiment [1] was 49%; in experiment [4], 93% (active). Also, the inhibition in experiment [2] was 61% (active); in experiment [3] it was -2%. The result in experiment [5], in experiment [6], in experiment [7] and in experiment [8] was inactive.
Turning to `Cc1cc(NC(=O)c2coc3cc(F)c(N4C[C@@H](C)N(C)[C@@H](C)C4)cc23)cnc1-c1ccc(C#N)cc1`, the growth inhibition in experiment [1] was 71% (active); in experiment [4] it was 99% (active). The values for the inhibition in experiment [2] and in experiment [3] were 35% and -3%, respectively. The outcome in experiment [5], in experiment [6], in experiment [7] and in experiment [8] was inactive.
Take `O=C(/C=C/c1ccc(Cl)c(Cl)c1)NCCCCCN1CCC(c2cn[nH]c2-c2ccccc2)CC1`: the values for the growth inhibition in experiment [1] and in experiment [4] were -2% and 85% (active), respectively. In addition, the inhibition in experiment [2] was 28%; in experiment [3] it was -2%. In addition, the result in experiment [5], in experiment [6], in experiment [7] and in experiment [8] was inactive.
As for `COc1ccc2ncc(F)c(CCN3CC[C@@H](CNCc4ccc5c(c4C)OCCO5)C3)c2n1`, the values for the growth inhibition in experiment [1] and in experiment [4] were 11% and 94% (active), respectively. Besides, the figures for the inhibition in experiment [2] and in experiment [3] were 17% and 1%, respectively. Moreover, the outcome in experiment [5], in experiment [6], in experiment [7] and in experiment [8] was inactive.
`CCCNC(=O)C1Cc2c([nH]c3ccc(Br)cc23)C2(CCN(CCc3ccccc3)CC2)N1` (stereo not drawn): the growth inhibition is 49% in experiment [1] and 99% (active) in experiment [4]. Also, the inhibition is 16% in experiment [2] and -8% in experiment [3]. In addition, the result in experiment [5], in experiment [6], in experiment [7] and in experiment [8] was inactive.
Regarding `c1ccc(CN2CCN(CCNc3c4ccccc4nc4ccccc34)CC2)cc1`, the growth inhibition is 97% (active) in experiment [1] and 100% (active) in experiment [4]. Besides, the inhibition in experiment [2] was 44%; in experiment [3] it was 9%. The result in experiment [5], in experiment [6], in experiment [7] and in experiment [8] was inactive.
Consider `Cc1cccc2[nH]c(-c3ccc(-c4ccc(NC(=O)NCc5cccc(F)c5)cc4)cc3)nc12`, for which the values for the growth inhibition in experiment [1] and in experiment [4] were 12% and 97% (active), respectively. For the same molecule, the inhibition in experiment [2] was 46%; in experiment [3], 7%. The result in experiment [5], in experiment [6], in experiment [7] and in experiment [8] was inactive.
Regarding `O=C1C([N+](=O)[O-])=C(O)c2cccc(F)c21`, the growth inhibition in experiment [1] is 13%; in experiment [4], 95% (active). Further, the inhibition in experiment [2] was 9%; in experiment [3], 0%. Also, the outcome in experiment [5], in experiment [6], in experiment [7] and in experiment [8] was inactive.
Regarding `O=C(NCc1ccc(Cl)cc1)c1ccc(CN2CCCN(CC3CCCCC3)CC2)cc1`, the growth inhibition in experiment [1] is 5%; in experiment [4], 84% (active). Also, the inhibition in experiment [2] is 18%; in experiment [3], -3%. For the same molecule, the result in experiment [5], in experiment [6], in experiment [7] and in experiment [8] was inactive.
As to `CCN(CC)CCCNCc1ccc(-c2ccc(C(F)(F)F)cc2)cc1`, the growth inhibition is 35% in experiment [1] and 95% (active) in experiment [4]. Further, the inhibition in experiment [2] was 53% (active); in experiment [3] it was -4%. The result in experiment [5], in experiment [6], in experiment [7] and in experiment [8] was inactive.
As to `N#Cc1ccc2c(c1)CCN(CCC1CCC(NC(=O)/C=C/c3c[nH]c4c(Br)cccc34)CC1)CC2` (stereo not drawn), the results for the growth inhibition in experiment [1] and in experiment [4] were 65% (active) and 101% (active), respectively. The results for the inhibition in experiment [2] and in experiment [3] were 32% and 0%, respectively. For the same molecule, the outcome in experiment [5], in experiment [6], in experiment [7] and in experiment [8] was inactive.
For `CC(C)CCCC(C)(C)NC[C@@H](O)[C@H](Cc1ccccc1)NC(=O)c1cccc(OCC2CC2)c1`, the growth inhibition was 91% (active) in experiment [1] and 96% (active) in experiment [4]. In addition, the inhibition in experiment [2] is 99% (active); in experiment [3], 3%. The outcome in experiment [5], in experiment [6], in experiment [7] and in experiment [8] was inactive.
Regarding `CN(CCc1ccccn1)c1cccc2c1nc(-c1cccnc1)n2CCNCc1ccccc1`, the growth inhibition in experiment [1] is 97% (active); in experiment [4], 90% (active). For the same molecule, the inhibition in experiment [2] was 12%; in experiment [3] it was 2%. Also, the outcome in experiment [5], in experiment [6], in experiment [7] and in experiment [8] was inactive.
For the molecule `FC(F)(F)c1ccc2nc(-c3ccc(-c4ccc(CN5CCN(c6ccncc6)CC5)cc4)cc3)[nH]c2c1`, the growth inhibition in experiment [1] is 99% (active); in experiment [4], 101% (active). Further, the values for the inhibition in experiment [2] and in experiment [3] were 91% (active) and 6%, respectively. For the same molecule, the result in experiment [5], in experiment [6], in experiment [7] and in experiment [8] was inactive.
Regarding `COc1cccc(C(=O)Nc2nc3c(s2)CCN(Cc2ccccc2N2CCNCC2)CC3)c1`, the growth inhibition was 11% in experiment [1] and 89% (active) in experiment [4]. The inhibition in experiment [2] was 7%; in experiment [3], -6%. The result in experiment [5], in experiment [6], in experiment [7] and in experiment [8] was inactive.
On to `CN1CCCN(Cc2ccc(-c3cccc(NC(=O)c4cccc(F)c4)c3)cc2)CC1`, for which the growth inhibition was 12% in experiment [1] and 91% (active) in experiment [4]. For the same molecule, the inhibition in experiment [2] was 28%; in experiment [3] it was -3%. Moreover, the result in experiment [5], in experiment [6], in experiment [7] and in experiment [8] was inactive.
Take `CN(C)c1ccc(-c2csc(C(=O)NCC3CCN(Cc4cccc(C(F)(F)F)c4)C3)c2)cc1` (stereo not drawn): the growth inhibition in experiment [1] is 58% (active); in experiment [4], 97% (active). The inhibition is 15% in experiment [2] and -2% in experiment [3]. Besides, the result in experiment [5], in experiment [6], in experiment [7] and in experiment [8] was inactive.
In the case of `COc1cc(Nc2nccc(N3CCC(NC(=O)c4cccc(NC(C)=O)c4)C3)n2)cc(OC)c1OC` (stereo not drawn), the growth inhibition in experiment [1] is 68% (active); in experiment [4], 98% (active). For the same molecule, the inhibition in experiment [2] is 9%; in experiment [3] it was -6%. In addition, the outcome in experiment [5], in experiment [6], in experiment [7] and in experiment [8] was inactive.
As for `CCOC(=O)c1[nH]c(-c2ccccc2)nc1-n1nc(C)cc1C`, the growth inhibition was 9% in experiment [1] and 92% (active) in experiment [4]. In addition, the inhibition is 7% in experiment [2] and 2% in experiment [3]. In addition, the outcome in experiment [5], in experiment [6], in experiment [7] and in experiment [8] was inactive.

These data come from PubChem BioAssay.
